# Measured potencies and affinities stand elsewhere. Records with an inconclusive call do not appear. Values without a mark were called inactive.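 How the source made its calls, unless noted: active means signal drop whose fitted half-maximal concentration is at most twice the top valid dose, in every test run; inconclusive means mixed calls across runs, poor fit, or flat 30 to 70% inhibition; inactive means wrong direction, flat within 30%, or potency beyond limit.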
# Assay: RMG-1 ovarian cancer cell viability loss – cherry-pick, dose response (AID 687029);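 further: cells exposed to compound for 96 hours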
# Conditions: RMG-1 viability, CellTiterGlo ATP luminescence, 96 h; series mostly up to 35 µM; activity change, negative = inhibition: at the top concentration
row,Structure (SMILES),"activity change, negative = inhibition"
1,Cc1ccc(Cn2ccsc2=NC(=O)CCl)cc1,28.6%
2,C=CCn1c(C)cc(C2=NNC(=NCC)SC2)c1C,28.8%
3,C(=NNc1ccc2ccccc2n1)c1ccccn1,40%
4,COc1ccc(OCc2cccc(C(=O)Nn3cc([N+](=O)[O-])cn3)c2)cc1,21.6%
5,COc1ccc(-c2cc(CNc3nc(NC(C)C)nc4cc(-c5ccccc5)sc34)on2)cc1,28.7%
6,O=C(CCCCCCC(=O)Nc1ccccc1)NO,36.2%
7,Cc1nc(-c2ccc(NC(=O)c3ccco3)cc2)cs1,-156%
8,Cc1onc(C(=O)N2CCN(C(c3ccccc3)c3ccccc3)CC2)c1[N+](=O)[O-],21.9%
9,N#C[C@H]1[C@H](c2ccc(C#CC3CCCC3)cc2)[C@@H](CO)N1C(=O)Nc1ccc(F)cc1,17.9%
10,Nc1nc(Sc2ccc([N+](=O)[O-])c3nonc23)c2[nH]cnc2n1,15.3%
11,CCS(=O)(=O)c1ncc(Cl)c(C(=O)Nc2ccc(S(=O)(=O)N3CCC(C)CC3)cc2)n1,22.2%
12,Clc1ccc(Cn2ncc3c(N4CCN(c5ccccc5)CC4)ncnc32)cc1,10.6%
13,CN(C)CCNC(=O)c1cc2c(s1)-c1ccc(Cl)cc1SC2,27%
14,O=C1C(=O)c2cccnc2-c2ncccc21,25.8%
15,O=c1cc(-c2ccc(O)cc2)oc2ccc3ccccc3c12,32.7%
16,COc1ccc(NC(=O)N2CCCCN3[C@@H](CO)[C@@H](c4ccc(C#Cc5ccccc5)cc4)[C@@H]3C2)cc1,7.28% [at 30 µM]
17,O=C(O)c1ccc(N/N=C/c2ccc3c(c2)OCO3)cc1,63.7%
18,Cc1nn(-c2ccccc2)c(Cl)c1CN(C(=O)CCl)c1cccc2ccccc12,20%
19,COc1ccc2nc(C)cc(N/N=C/c3cccc(OC)c3O)c2c1,18.8%
20,C[C@@H]1CN([C@@H](C)CO)C(=O)Cc2cc(NS(=O)(=O)c3ccccc3)ccc2O[C@H]1CN(C)Cc1ccc(Cl)c(Cl)c1,15%

row,Structure (SMILES),"activity change, negative = inhibition"
1,CCN1CCN(Cc2ccc(NC(=O)c3ccc(C)c(NC(=O)C(=O)c4c[nH]c5ccccc45)c3)cc2C(F)(F)F)CC1,19.3%
2,CN=c1scc(-c2ccccc2F)n1/N=C/c1ccc[nH]1,20%
3,O=C(CCl)N=c1sccn1Cc1cccc2ccccc12,30.4%
4,O=c1c(Cl)c(Cl)cnn1-c1ccccc1,29.8%
5,COC(=O)C1C=CC(OC2OC(COC(C)=O)C(OC(C)=O)C(OC(C)=O)C2OC(C)=O)n2c(=O)n(-c3ccccc3)c(=O)n21 (configuration not stated),-4.54%
6,OCC1OC(n2cnc3c(NCc4ccccc4O)ncnc32)C(O)C1O (configuration not stated),15.3%
7,Nc1ncnc2c(C3OC(CO)C(O)C3O)c[nH]c12 (configuration not stated),17.2%
8,NC(N)=NN=C(c1ccc(F)cc1)c1ccc(C(F)(F)F)cc1,43.2%
9,C=C1C(=O)C23C(O)C1CCC2C12CCCC(C)(COC(C)=O)C1C(O)C3(O)OC2 (configuration not stated),30.8%
10,COc1ccc(N(C(=O)CCl)C(C(=O)NCCc2ccccc2)c2cccs2)cc1 (configuration not stated),-6.15%
11,Cc1ccc(Cl)cc1NC1=C/C(=N\S(=O)(=O)c2cccs2)c2ccccc2C1=O,24.4%
12,CN(C[C@H]1N[C@@H](CO)[C@@H]1c1ccc(C2=CCCC2)cc1)C(=O)c1cccc(F)c1,16.8%
13,COc1ccccc1NC(=O)c1nc(S(=O)(=O)Cc2ccccc2)ncc1Cl,35.2%
14,CCC1CCCCN1S(=O)(=O)c1ccc(NC(=O)c2nc(S(C)(=O)=O)ncc2Cl)cc1 (configuration not stated),40.6%
15,CCCCCN=C(N)N/N=C/c1c[nH]c2ccc(OC)cc12,21.5%
16,Nc1nc(=S)c2ncn([C@@H]3O[C@H](CO)[C@@H](O)[C@H]3O)c2[nH]1,11.7%
17,COC(=O)C1=C(C)N(Cc2cccc(C(F)(F)F)c2)C(=NCc2ccc(OC)cc2)NC1c1cccc(F)c1 (configuration not stated),11.9%
18,COc1ccc(/C=c2/sc3n(c2=O)C(c2ccccc2OC)C2=C(N=3)c3ccccc3CC2)cc1O (configuration not stated),44.7%
19,NC1=C(Br)C(=O)c2ncccc2C1=O,24.8%

# Assay: IOSE-T80 viability loss, PAX8-independent line – cell-based, cherry-pick, selectivity assay for PAX8 inhibitor project, dose response (AID 687032;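 active means fitted half-maximal concentration for viability loss no higher than twice the top valid dose, in every repeat run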;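 further: cells exposed to compound for 96 h before reading; 0% = neutral control wells and -100% = 2 µM mitoxantrone kill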)
# Conditions: CellTiterGlo ATP luminescence, 96 h; series mostly up to 35 µM; activity change, negative = viability loss: at the top concentration
row,Structure (SMILES),"activity change, negative = viability loss"
1,N#C[C@H]1[C@H](c2ccc(C#CC3CCCC3)cc2)[C@@H](CO)N1C(=O)Nc1ccc(F)cc1,12.5%
2,O=c1cc(-c2ccc(O)cc2)oc2ccc3ccccc3c12,4.81%
3,O=c1c(Cl)c(Cl)cnn1-c1ccccc1,5.52%

# From PubChem BioAssay
